Compound activity deposited in PubChem by several laboratories.
DAGLB inh = DAGLB lipase inhibitors, primary screen, biochemical, fluorescence, HTS; actives 0.059% (n = 340,000); inhibition, % at 5.17 µM; HEK293T DAGLB membrane lysate, EnzChek fluorogenic substrate; AID 504411, 2011; Diacylglycerol lipase-beta (Homo sapiens), Q8NCG7; in the data active = inhibition above about 34%
Target sequence (Q8NCG7 whole entry, looked up): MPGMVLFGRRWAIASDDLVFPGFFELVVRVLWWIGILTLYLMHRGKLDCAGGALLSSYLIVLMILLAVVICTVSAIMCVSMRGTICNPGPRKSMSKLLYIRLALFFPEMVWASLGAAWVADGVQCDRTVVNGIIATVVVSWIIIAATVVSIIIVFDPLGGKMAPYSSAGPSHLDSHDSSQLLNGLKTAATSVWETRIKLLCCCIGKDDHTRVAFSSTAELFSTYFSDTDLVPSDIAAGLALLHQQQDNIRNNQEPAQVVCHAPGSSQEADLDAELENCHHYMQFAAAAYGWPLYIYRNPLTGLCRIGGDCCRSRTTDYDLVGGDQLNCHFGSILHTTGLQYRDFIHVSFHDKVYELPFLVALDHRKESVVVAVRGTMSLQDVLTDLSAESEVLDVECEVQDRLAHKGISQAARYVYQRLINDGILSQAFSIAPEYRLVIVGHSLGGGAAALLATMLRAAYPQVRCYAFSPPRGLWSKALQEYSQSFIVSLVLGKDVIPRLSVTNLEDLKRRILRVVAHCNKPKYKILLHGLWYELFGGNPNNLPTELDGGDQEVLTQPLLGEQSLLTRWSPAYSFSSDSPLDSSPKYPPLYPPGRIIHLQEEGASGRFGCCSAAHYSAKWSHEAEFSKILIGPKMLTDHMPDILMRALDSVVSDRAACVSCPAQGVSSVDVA
MsrA act = bovine MsrA enzyme activators, primary screen, biochemical, absorbance, HTS. purified bovine MsrA, absorbance read-out. activation, % at 10.6 µM. actives 0.3% (n = 360,000). AID 602163, 2012; in the data active = activation above about 7.5%
Pemphigus Ab inh = inhibitors of pemphigus antibody binding to DSG3, primary screen, biochemical, bead-based, flow cytometry, scFv-GFP | Desmoglein-3 (Homo sapiens), P32926 | DSG3-coupled beads, scFv-anti-DSG3-GFP binding; stronger effect = lower value | binding (percent of control), % at 10 µM | actives 0.48% (n = 310,000);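 active = binding more than 3 SD below its plate's average and above zero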;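 note: hits lower antibody fragment binding to DSG3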
NadD block = inhibitors of S. aureus NadD, primary screen, biochemical, colorimetric, uHTS; Nicotinate-nucleotide adenylyltransferase NadD (Staphylococcus aureus N315); purified NadD enzyme, colorimetric absorbance read-out; inhibition, % at 20 µM; actives 0.78% (n = 360,000); AID 602399, 2012; in the data active = inhibition above about 26%
MsrA inhibitor = bovine MsrA enzyme inhibitors, primary screen, biochemical, absorbance, HTS; AID 651718, 2012; Methionine sulfoxide reductase A (Bos taurus); purified bovine MsrA, absorbance read-out; actives 0.75% (n = 360,000); inhibition, % at 15.5 µM; in the data active = inhibition above about 4.5%
rCAG RNA binder = binders of r(CAG) RNA repeats, primary screen, biochemical, fluorescence. r(CAG) RNA repeat, TO-PRO-1 dye displacement fluorescence. inhibition, % at 3 µM. actives 1.3% (n = 370,000);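 active = inhibition above the plate cutoff, the mean of all test compounds on that plate plus 3 SD, cut at about 35% in these data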;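 note: higher means more dye released from RNA so lower well fluorescence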
rCAG binder conf = small molecules binding CAG repeat RNA – biochemical, fluorescence, confirmation; actives 70% (n = 4,300); inhibition, % at 3 µM; r(CAG) RNA repeat, TO-PRO-1 dye displacement fluorescence; shares compounds with rCAG RNA binder;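 active = inhibition above a per-plate cutoff, the mean inhibition of sample wells plus 3 SD, cut at about 35% in these data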;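 note: loss of TO-PRO-1 fluorescence as compound displaces dye from 1x1 AA loop RNA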
dCAG dye counter = displacement of TO-PRO-1 from CAG DNA duplex, counter-screen for rCAG RNA repeat binder project, biochemical, fluorescence, TO-PRO-1 dye, d(CAG) DNA oligo. actives 94% (n = 4,300). AID 652068, 2013. inhibition, % at 3 µM. shares compounds with rCAG RNA binder. d(CAG) DNA oligo TO-PRO-1 dye displacement;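 active = inhibition above its plate's cutoff, the mean test-well inhibition plus 3 SD, cut at about 4.8% in these data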;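 note: hits displace the dye from DNA and so lower well fluorescence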
DNA CAG DR = inhibitors of DNA CAG/GTC TO-PRO-1 complex, dose response, counter-screen for rCAG RNA repeat binder project, biochemical, fluorescence, TO-PRO-1 dye. actives 20% (n = 250). DNA CAG/GTC duplex TO-PRO-1 dye displacement fluorescence. AID 686960, 2013. IC50, µM. shares compounds with rCAG RNA binder; in the data active = IC50 below about 10 µM
Large screens that a line does not name were inactive (follow-up assays come after a bar, where shown). An excerpt weighted towards active compounds, which were near 3.2% of everything screened.

O=C(N[C@H](Cc1ccc(Cl)cc1)C(=O)O)OCC1c2ccccc2-c2ccccc21	rCAG RNA binder 40 | rCAG binder conf 66 | dCAG dye counter 24
O=S1(=O)c2c(cccc2N2CCSCC2)Oc2ccccc2CN1Cc1cn(Cc2ccc(C(F)(F)F)cc2)nn1	none (no result: DAGLB inh, MsrA act, Pemphigus Ab inh, NadD block, MsrA inhibitor)
COc1cc(/C=C2/SC(=S)NC2=O)ccc1OS(=O)(=O)c1ccc(C)cc1	none (no result: MsrA inhibitor, rCAG RNA binder)
O=C(O)c1cc(-c2cccc(Cl)c2)nc2nc(N3CCCCC3)sc12	rCAG RNA binder 45.9 | rCAG binder conf 46.9 | dCAG dye counter 11.9 | DNA CAG DR inactive
O=C1C(NC(=O)N2c3ccccc3C=Cc3ccccc32)CCCCN1Cc1cccc(Cl)c1 (stereo unspecified)	none (no result: DAGLB inh, MsrA act, Pemphigus Ab inh, NadD block, MsrA inhibitor)
CCc1nc2c(OCCC3CCCCC3)cccn2c1N(C)C(=O)c1ccccc1F	none (no result: DAGLB inh, Pemphigus Ab inh)
COc1ccc(-n2c(SCC(=O)NNC(=S)Nc3ccccc3)nc3ccccc3c2=O)cc1	rCAG RNA binder 49.6 (no result: DAGLB inh, MsrA act, Pemphigus Ab inh, NadD block, MsrA inhibitor) | rCAG binder conf 43.2 | dCAG dye counter 16.4
Nc1cc(=O)n(Cc2ccccc2)c(N)c1C(=O)NCc1ccccc1	none (no result: DAGLB inh, MsrA act, Pemphigus Ab inh, NadD block)
O=C(CCc1c[nH]c2ccccc12)NC(Cc1ccccc1)C(=O)O (stereo unspecified)	rCAG RNA binder 36 | rCAG binder conf inactive | dCAG dye counter inactive
N#Cc1c(Cl)c(Cl)c2nnc(-c3ccc(Br)cc3)n2c1Cl	rCAG RNA binder 44 (no result: DAGLB inh, MsrA act, Pemphigus Ab inh, NadD block) | rCAG binder conf 40 | dCAG dye counter 11
Cc1ccc(NC(=S)NNC(=O)CSc2nc3ccccc3c(=O)n2-c2ccc(C)cc2)cc1	rCAG RNA binder 45.1 (no result: Pemphigus Ab inh) | rCAG binder conf 44.5 | dCAG dye counter 20.0
CSC1=NSC2=NC(=O)/C(=C\c3ccc(OC(=O)c4ccco4)cc3)C(=N)N12	rCAG RNA binder 38 | rCAG binder conf 43 | dCAG dye counter 13
O=C(CCn1nnc(-c2cccs2)n1)NCc1cccs1	none (no result: DAGLB inh, MsrA act, Pemphigus Ab inh, NadD block, MsrA inhibitor)
COc1ccc(N2CCN(Cc3cc(=O)oc4cc5c(cc34)CCCC5)CC2)cc1	none (no result: Pemphigus Ab inh)
Cc1ccc(S(=O)(=O)N2[C@@H](c3ccc(C#N)cc3)C(C(=O)O)=C[C@H]2CC2CCCC2)cc1	rCAG RNA binder 69 | rCAG binder conf 59 | dCAG dye counter 25
C[C@@H]1CN([C@H](C)CO)C(=O)c2c(c3ccccc3n2C)-c2ccccc2CO[C@H]1CN(C)Cc1ccccc1	none
O=C(O)c1ccc(COc2ccccc2/C=C2\NC(=O)N(Cc3ccccc3)C2=O)cc1	rCAG RNA binder 42.7 | rCAG binder conf 45.6 | dCAG dye counter 10.6
CC(=O)Nc1ccc(CN2C(=O)C(Cc3ccccc3)ON=C2c2ncccc2C)cc1 (stereo unspecified)	none (no result: DAGLB inh, Pemphigus Ab inh)
O=Cc1cnc(N2CCN(Cc3ccccc3)CC2)s1	none
O=C(O)c1cccc(S(=O)(=O)NCC(=O)N2CCN(c3ccccn3)CC2)c1	none (no result: DAGLB inh, MsrA act, Pemphigus Ab inh, NadD block, MsrA inhibitor)
COc1ccccc1/C=C1\SC(N2CCC(C)CC2)=NC1=O	none
O=C(O)CC(CN1C(=O)c2ccccc2C1=O)c1ccccc1 (stereo unspecified)	none
COc1ccc(/C=N/NC(=O)c2ccc(O)cc2O)cc1CSc1ccccn1	rCAG RNA binder 35.9 | rCAG binder conf inactive | dCAG dye counter 12.0
CC(=O)Nc1c(-c2ccc(F)cc2)nc2ncccn12	none (no result: DAGLB inh, MsrA act, Pemphigus Ab inh, NadD block, MsrA inhibitor)
COc1ccc(C2CC(=O)Oc3cc(O)cc(O)c32)cc1 (stereo unspecified)	none
C=CCN(Cc1ccc2c(c1)OCO2)C(C#Cc1ccccc1)c1ccccc1C(F)(F)F (stereo unspecified)	none (no result: DAGLB inh, MsrA act, Pemphigus Ab inh, NadD block, MsrA inhibitor)
Cc1cccc(NC(=O)CN2C(=O)N/C(=C\c3ccc(-c4cccc(C(=O)O)c4)o3)C2=O)c1	rCAG RNA binder 69 | rCAG binder conf 73 | dCAG dye counter 37
O=C(C1=NN[C@@H]2C(=O)N(c3ccccc3C(F)(F)F)C(=O)[C@H]12)C(c1ccccc1)c1ccccc1	none
CCC(CC)C1=NN2C(=N)/C(=C/c3ccc(OC(=O)c4ccco4)cc3)C(=O)N=C2S1	rCAG RNA binder 42 | rCAG binder conf 46 | dCAG dye counter 12
Cc1ccc(/C(O)=C/C(=O)C(=O)NNC(=O)C(O)(c2ccccc2)c2ccccc2)cc1	rCAG RNA binder 45.7 | rCAG binder conf inactive | dCAG dye counter 12.5
Nc1c2c(=O)oc(-c3ccccc3)cc2nn1-c1ccccc1	none
Cc1ccc(CNC(=O)OC(C)(C)C)c(/C=C/S(=O)(=O)NCc2ccc(F)cc2)c1	none (no result: DAGLB inh, MsrA act, Pemphigus Ab inh, NadD block, MsrA inhibitor)
COc1ccc(CCNC(=O)c2csc3c2CCCC3)cc1OC	none (no result: Pemphigus Ab inh)
COc1cc(NC(=O)C2CCN(S(=O)(=O)c3ccc4[nH]c(=O)oc4c3)CC2)cc(OC)c1	rCAG RNA binder 35.7 | rCAG binder conf inactive | dCAG dye counter 9.2
CCN1C(=O)/C(=C\c2ccc(-c3cccc(C(=O)OC)c3)o2)SC1=Nc1ccc(C(=O)O)cc1	none (no result: DAGLB inh, MsrA act, Pemphigus Ab inh, NadD block)
O=C(Nc1cc(S(=O)(=O)N2CCCCC2)ccc1O)c1ccccc1NS(=O)(=O)c1ccc(F)cc1	rCAG RNA binder 85.1 | rCAG binder conf 87.0 | dCAG dye counter 57.5
Cc1cc(C)cc(N(CC(=O)O)S(=O)(=O)c2c(C)[nH]c(=O)[nH]c2=O)c1	none (no result: Pemphigus Ab inh)
COc1cc(/C=C/C(=O)Nc2ccc(S(=O)(=O)Nc3onc(C)c3C)cc2)cc(OC)c1OC	rCAG RNA binder 53 | rCAG binder conf 51 | dCAG dye counter 19
CC(C)(C)c1ccc(Oc2ccc(NC(=O)C3CC=CCC3C(=O)O)cc2)cc1 (stereo unspecified)	rCAG RNA binder 35 | rCAG binder conf 45 | dCAG dye counter 12
COc1ccc(Br)cc1/C=C(\C(=O)O)c1ccc(S(=O)(=O)N2CCCC2)s1	rCAG RNA binder 52.2 | rCAG binder conf 47.5 | dCAG dye counter 13.6
Fc1ccc(-c2nc3ccc(Br)cn3c2Cc2cccc(F)c2)cc1	rCAG RNA binder 48 (no result: DAGLB inh, Pemphigus Ab inh) | rCAG binder conf inactive | dCAG dye counter 9.0
